The entries come from a sample that favours hits as a whole.
HBB splicing: qHTS Assay for Modulators of Hemoglobin Beta Chain Splicing. HBB splicing reporter cell assay, activation; EGFP reporter with mutant IVS2-654 intron; response scale: normalised to 500 nM splice-correcting PNA. Potency, µM (titrated, usually from 46.1 µM), hits mostly activators. 0.06% of 65,000 active. AID 925, 2007
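HeLa cells stably expressing EGFP interrupted by mutant beta-globin intron 2 (IVS2-654), 500/well in 2% FCS. Treated with compound for 2 days at 37C. Splicing correction scored as total well GFP intensity (488 nm excitation, 500-520 nm emission); 500 nM antisense PNA served as control.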
Imprint erasure: qHTS Assay for Compounds that Induce Erasure of Genomic Imprints; 0.02% of 110,000 active; AID 1948, 2009; mouse ES Peg3-LacZ reporter, beta-gal luminescence, 40 h; Potency, µM (series often up to 60.7 µM), actives largely listed as activators
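Each well holds 300 Peg3LacZ-Neo (maternal) female ES cells incubated 40 h at 37C, 5% CO2. LacZ is measured by BetaGlo luminescence, with AC50 and maximum efficacy derived from dose-response curves.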
CRE Fsk mod: Cell signaling CRE-BLA (Fsk stim). CHO CRE-bla reporter (cAMP response element driving beta-lactamase), forskolin EC10, beta-lactamase ratio. Potency, µM (titrated, usually from 38.2 µM), actives largely listed as activators. 2.5% of 71,000 active; active = well fitted activation curve with a large enough effect in the signal ratio, with a control signal flat, not every such curve was filed as active; inconclusive = small, poorly fitted or top-dose-only effect, or effect the other way, or a change in a side signal; the % refers to the signal ratio
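CRE-bla CHO cells stimulated with EC10 NKH 477 (water-soluble forskolin) and compound titrations, 3 h at 37C; beta-lactamase read with CCF4 after 2 h at room temperature. Activity from 460/530 nm emission ratio, AC50 values for positive or negative modulation.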
GFP derepression: qHTS Assay for Epigenetic Modulators; mouse C127i GFP locus derepression, cytometry, 30 h; Potency, µM (titrated, usually from 46.1 µM); 0.09% of 68,000 active; AID 597, 2007
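Locus derepression in mouse mammary C127i cells whose integrated CMV-GFP reporter is normally silent; GFP expression after 30 h compound treatment was quantified by counting fluorescent cells.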
IkB sig inh: IkB Signaling. ABC-DLBCL IkBa-CBG/CBR dual luciferase ratio, 4 h; response scale: scaled: untreated 0%, proteasome inhibitor 100%. Potency, µM (titrated, usually from 57.1 µM). 0.04% of 110,000 active. AID 445, 2006; active = well fitted curve in the direction sought with a large enough effect in the signal ratio, not every such curve was filed as active; inconclusive = small, poorly fitted or top-dose-only effect, or a change in a side signal; the % refers to the signal ratio;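 also: the direction sought is a rising ratio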
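Luminescence ratio of IκBα-fused green versus native red beetle luciferase in OCI-Ly3 cells, 4 h post-doxycycline with compound; red signal alone, scaled from basal (0%) to zero light (-100%), flagged nonspecific or cytotoxic effects.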
Numbers stand for hits; [ ] = remark or other dose. Unless noted, calls follow the shape of the dose curve; as a rule, active = well fitted curve in the direction sought with a large enough effect; inconclusive = small, poorly fitted or top-dose-only effect, or another doubt; inactive = no such curve, though single readings can be large; an effect the other way counts as inactive or inconclusive.

Screening COc1ccccc1C(=O)Nc1ccc(C(=O)OCc2cc(=O)n3nc(C)sc3n2)cc1 returned Imprint erasure inactive[10.9 µM] and IkB sig inh inactive.
`COCCNC(=O)c1cn(C)c(=O)c2cc(OC)c(OC)cc12` gave HBB splicing inactive, Imprint erasure inactive, CRE Fsk mod inconclusive, GFP derepression inactive and IkB sig inh inactive.
Screening CSc1ccc(CCNC(=O)CCCn2c(=O)c3cccn3c3ccccc32)cc1 returned Imprint erasure inactive[10.9 µM] and IkB sig inh inconclusive.
`CCC(C)Sc1nc2c(c(=O)[nH]c(=O)n2C)n1Cc1ccc(Cl)cc1` (centres undefined) gave CRE Fsk mod 7.9µM, GFP derepression inactive and IkB sig inh inactive.
Screening COc1ccc(-c2csc(Cc3nnc4n3CCCCC4)n2)cc1OC returned HBB splicing inactive, Imprint erasure inactive, CRE Fsk mod 13µM, GFP derepression inactive and IkB sig inh inactive.
`CCC(c1nnnn1Cc1ccccc1)N(Cc1ccco1)Cc1cc2cc(OC)ccc2[nH]c1=O` (centres undefined) gave CRE Fsk mod inactive, GFP derepression inactive and IkB sig inh 4µM.
`CSc1nc(N)nc(SCCS(=O)(=O)c2ccc(Cl)cc2)c1C#N` gave HBB splicing inactive, Imprint erasure inactive, CRE Fsk mod inconclusive, GFP derepression inactive and IkB sig inh inconclusive.
For c1ccc2c(-n3ccnc3)nc(-c3ccoc3)nc2c1 the results were HBB splicing inactive, Imprint erasure inactive, CRE Fsk mod 3.2µM, GFP derepression inactive[9.22 µM] and IkB sig inh inactive[11.4 µM].
COC(=O)c1ccc(NC(=O)c2c(NCc3ccc(OC)c(OC)c3)sc3c2CCCC3)cc1 was read as Imprint erasure inactive[10.9 µM] and IkB sig inh inconclusive.
`Nc1ccc(-n2c(N)c(C(=O)NCc3ccc4c(c3)OCO4)c3nc4ccccc4nc32)cc1` gave HBB splicing inactive, Imprint erasure inactive, CRE Fsk mod 13µM, GFP derepression inactive and IkB sig inh inactive.
For Cc1c(-c2nc(N)nc(Nc3ccccc3F)n2)oc2ccccc12 the results were HBB splicing inactive, Imprint erasure inactive, CRE Fsk mod 4µM, GFP derepression inactive and IkB sig inh inconclusive.
`O=c1oc2c(CN3CCOCC3)c(O)ccc2c2c1CCCC2` gave HBB splicing inactive, Imprint erasure inactive, CRE Fsk mod 10µM, GFP derepression inactive and IkB sig inh inactive.
Screening O=c1c(-c2cc(F)cc(F)c2)nc2cnc(N3CCOCC3)nc2n1C1CC1 returned HBB splicing inactive, CRE Fsk mod 1µM, GFP derepression inactive[9.22 µM] and IkB sig inh inactive[11.4 µM].
For CN1C(C(=O)c2ccccc2)=C(NC(=O)c2ccccc2Br)c2ccccc2S1(=O)=O the results were Imprint erasure inactive[10.9 µM] and IkB sig inh inconclusive.
Screening COc1cccc(CNc2nc3nc(C)c(Cl)c(C)n3n2)c1 returned HBB splicing inactive, Imprint erasure inactive, CRE Fsk mod inconclusive, GFP derepression inactive and IkB sig inh inconclusive.
`COc1cc(C(=O)Oc2c(CN3CCOCC3)cc(Cl)c3cccnc23)cc(OC)c1OC` gave HBB splicing inactive, Imprint erasure inactive, CRE Fsk mod 7.9µM and IkB sig inh inconclusive.
CCCc1cnc2c(c1SCC(=O)N1CCC(C)CC1)c(=O)n(C)c(=O)n2C was read as Imprint erasure inactive[10.9 µM] and IkB sig inh inconclusive.
`CCC(C)Sc1nc2c(c(=O)[nH]c(=O)n2C)n1CCc1ccccc1` (centres undefined) gave HBB splicing inactive, Imprint erasure inactive, CRE Fsk mod 7.9µM, GFP derepression inactive and IkB sig inh inactive.
CCNc1ncc2nc(-c3ccc(Cl)cc3)c(=O)n(CCC#N)c2n1 was read as HBB splicing inactive, Imprint erasure inactive, CRE Fsk mod 2µM, GFP derepression inactive[9.22 µM] and IkB sig inh inactive[11.4 µM].
Cc1ccc2nc(CSc3nnc(-c4ccco4)o3)cc(=O)n2c1 was read as HBB splicing inactive, Imprint erasure inactive, CRE Fsk mod inconclusive, GFP derepression inactive and IkB sig inh inactive.
CCc1ccc(N2C(=O)c3sc4nnc(C)c(=O)n4c3C2=O)cc1 was read as HBB splicing inactive, Imprint erasure inactive, CRE Fsk mod inactive, GFP derepression 10µM and IkB sig inh inactive.
O=C(CCn1nc(-c2ccc(Cl)cc2)ccc1=O)N1CCN(c2ccccn2)CC1 was read as HBB splicing inactive, Imprint erasure inactive, CRE Fsk mod 4µM, GFP derepression inactive and IkB sig inh inactive.
`C/C(Cl)=C/Cn1c(SC(C)C)nc2c1c(=O)[nH]c(=O)n2C` gave HBB splicing inactive, Imprint erasure inactive, CRE Fsk mod 7.9µM, GFP derepression inactive and IkB sig inh inactive.
Screening O=C(CCn1nc(-c2ccc(Cl)cc2)ccc1=O)N1CCOCC1 returned HBB splicing inactive[0.369 µM], Imprint erasure inactive, CRE Fsk mod inactive, GFP derepression inactive and IkB sig inh inactive.
CCOCCCNC(=O)c1cn(C)c(=O)c2cc(OC)c(OC)cc12 was read as HBB splicing inactive, Imprint erasure inactive, CRE Fsk mod 5.01µM, GFP derepression inactive and IkB sig inh inactive.
Cc1cc(C)c(/C=C2/C(=O)Nc3ccccc32)[nH]1 was read as HBB splicing 32µM, CRE Fsk mod inconclusive, GFP derepression inactive and IkB sig inh inactive.
For CCC(=O)NCCc1cc2cc(C)c(C)cc2[nH]c1=O the results were HBB splicing inactive, Imprint erasure inactive, CRE Fsk mod inactive, GFP derepression inactive and IkB sig inh inactive.
For COCCn1c(=O)c(-c2cccc(C#N)c2)nc2cnc(N3CCNCC3)nc21 the results were HBB splicing inactive, CRE Fsk mod inconclusive, GFP derepression inactive[9.22 µM] and IkB sig inh inactive[11.4 µM].
For CCCCNC(=O)CSc1nc2n[nH]c(C)c2c(=N)n1-c1ccccc1CC the results were Imprint erasure inactive[10.9 µM] and IkB sig inh inconclusive.
Screening Cn1ccnc1SCC(=O)Nc1cc(Cl)ccc1Cl returned Imprint erasure inactive[10.9 µM] and IkB sig inh inactive.
`Cn1c(C(=O)NCc2ccccn2)cc2c(=O)n3ccccc3nc21` gave HBB splicing inactive, Imprint erasure inactive, CRE Fsk mod 2µM, GFP derepression inactive and IkB sig inh inactive.
For COc1ccc(COn2c(=O)c(C)[n+]([O-])c3ccccc32)cc1OC the results were HBB splicing inconclusive, Imprint erasure inactive, CRE Fsk mod 10µM, GFP derepression inactive and IkB sig inh inactive.
For Cc1cccc2cc(C#N)c(N3CCN(C)CC3)nc12 the results were Imprint erasure inactive, CRE Fsk mod inactive, GFP derepression inactive and IkB sig inh inactive.
